Source: PubChem BioAssay AID1018 (Sanford-Burnham Center for Chemical Genomics, 2008)
About 15 (0.007%) of roughly 200,000 compounds were called active. What follows is part of a selection rich in actives, with near analogues and random picks from the rest. Unmarked numbers belong to inactive results. Rule as the data show it: active = displacement above about 50%; inactive = the rest.

The compounds below were run against E3 ubiquitin-protein ligase XIAP (Homo sapiens) (UniProt P98170) (assay: XIAP antagonists, biochemical, IAP family, fluorescence polarization (AID 1018)). Settings: XIAP BIR domain, fluorescence polarization peptide displacement; at 20 µM; hits give high values.
E3 ubiquitin-protein ligase XIAP (Homo sapiens), sequence (P98170 whole entry, looked up, the tested form may be a part): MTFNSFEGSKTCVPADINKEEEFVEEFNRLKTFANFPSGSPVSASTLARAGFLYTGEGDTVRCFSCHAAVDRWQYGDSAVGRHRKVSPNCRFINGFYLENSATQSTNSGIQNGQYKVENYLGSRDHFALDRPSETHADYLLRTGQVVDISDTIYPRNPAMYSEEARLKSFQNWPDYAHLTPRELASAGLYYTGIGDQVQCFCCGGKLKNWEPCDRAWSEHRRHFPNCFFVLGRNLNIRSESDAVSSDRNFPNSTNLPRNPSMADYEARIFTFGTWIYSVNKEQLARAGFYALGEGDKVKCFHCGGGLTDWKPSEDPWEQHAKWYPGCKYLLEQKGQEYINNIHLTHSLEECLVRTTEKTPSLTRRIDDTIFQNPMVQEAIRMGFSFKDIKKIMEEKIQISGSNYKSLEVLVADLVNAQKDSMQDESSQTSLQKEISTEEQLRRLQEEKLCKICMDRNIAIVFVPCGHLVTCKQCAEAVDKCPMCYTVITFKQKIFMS

Row | SMILES | displacement
1 | CCOC(=O)N1CCN(c2cc(NCCO)c([N+](=O)[O-])c3nonc23)CC1 | -2.9%
2 | Fc1cccc(CSc2nc3ccncc3[nH]2)c1 | -5.3%
3 | Cc1ccc(C)c2[nH]c(=O)c(CN(Cc3ccco3)C(=S)NCC3CCCO3)cc12 (configuration not stated) | 0.3%
4 | C=C(C)C1Cc2c(C)nn(-c3cccc4ccccc34)c2C1 (configuration not stated) | -4.8%
5 | COC(=O)c1cn(NC(=O)c2ccc3c(c2)OCO3)c(=O)c2ccccc12 | -3.5%
6 | S=c1[nH]nc(CN2CCCCC2)n1-c1ccc(Cl)cc1 | -9.6%
7 | Cc1ccc(Cn2cccc2C2=NC(C)CO2)cc1 (configuration not stated) | -0.2%
8 | COc1ccc(/C(O)=C2/C(=O)C(=O)N(CCN(C)C)C2c2cccnc2)cc1OC (configuration not stated) | -8.8%
9 | COc1cccc(-c2cc(C(=O)NCCCn3ccnc3)c3ccccc3n2)c1 | -3%
10 | Cc1c(N)cccc1-n1cnnn1 | -4%
11 | CCC(Oc1ccccc1)C(=O)N1CC(C)CC(C)C1 (configuration not stated) | 2.4%
12 | Cc1cc(C(=O)NCc2ccc(C(=O)O)o2)c(C)o1 | -8.1%
13 | Cc1nc(NCc2ccc3c(c2)OCO3)c2nnn(Cc3ccccc3)c2n1 | -8.1%
14 | CN1CCN(C2CCCCCC2)CC1 | -7.6%
15 | CCC/C=N/NC(=O)c1ccc(F)cc1 | -5.5%
16 | CCOC(=O)/C=C/S(=O)(=O)c1ccc(NC(C)=O)cc1 | -2.6%
17 | O=C(Cn1c(=O)oc2cc(S(=O)(=O)N3CCCCC3)ccc21)N1CCc2ccccc2C1 | -5.2%
18 | O=C(COc1cccc(NC(=O)c2cccc([N+](=O)[O-])c2)c1)c1ccc(F)cc1 | 59.8% (active)
19 | O=c1[nH]nc(CNc2ccc(OC(F)(F)F)cc2)c2ccccc12 | -3.9%
20 | CN(C)C(CNC(=O)Cc1cccc(C(F)(F)F)c1)c1ccco1 (configuration not stated) | -10.8%
21 | Cc1ccccc1NC(=O)Cc1c(O)c2ccccc2[nH]c1=O | -1.1%
22 | CC1CN(CC(O)COC(c2ccccc2)c2ccccc2)CC(C)O1 (configuration not stated) | -4.7%
23 | Cc1sc(N)c(C#N)c1C | -1.2%
24 | CCOC(=O)c1ccc(NC(=O)N2CCN(CCc3ccccc3)CC2)cc1 | -8.1%

Row | SMILES | displacement
25 | COc1ccc(CN2C(=O)c3cccnc3C2Nc2cc(Cl)c(OC)cc2OC)cc1 (configuration not stated) | 9.6%
26 | O=C(COC(=O)c1ccc[n+]([O-])c1)Nc1c(Br)cc([N+](=O)[O-])cc1Br | -4.5%
27 | Cc1ccc(S(=O)(=O)N2CCOCC2)cc1NC(=O)COC(=O)c1ccccc1OCc1c(C)noc1C | 0.2%
28 | CC(C)(C)n1nnnc1C(c1ccncc1)N(Cc1ccccc1)Cc1ccco1 (configuration not stated) | -4.2%
29 | O=C(Cn1cc2c(n1)CCCCC2)NC1CCN(Cc2ccccc2)CC1 | -4.9%
30 | CCc1ccc(C(=O)COC(=O)CNC(=O)c2ccc(N3C(=O)c4ccccc4C3=O)cc2)cc1 | -2.7%
31 | C=CC(=O)NCCCc1cc(C(C)(C)C)c(O)c(C(C)(C)C)c1 | -6.9%
32 | CCCNC(=O)C12CCC(C)(c3nc4cc(C)c(C)cc4nc31)C2(C)C (configuration not stated) | -3%
33 | CCOc1cccc2cc(C(=O)N3CCc4ccccc43)c(=O)oc12 | -88.7%
34 | CCc1c(C)nc2c(Br)cccc2c1SCCC#N | -0.5%
35 | Cc1ccccc1N(CC(=O)O)S(C)(=O)=O | -4.6%
36 | COc1ccc(NC(=O)CSc2nnc(NC(=O)c3ccccc3C(=O)O)s2)cc1 | -4.3%
37 | COCCN1CCN(c2c3c(nc4cc(-c5cccc(F)c5)nn24)CCC3)CC1 | -10.3%
38 | Cc1ccc(N=N/C(=C\O)C(=O)c2ccc(Cl)cc2)cc1 | -7.5%
39 | CC1CCCN(C(=O)c2ccc3c(=O)n(C4CCCC4)c(=S)[nH]c3c2)C1 (configuration not stated) | -8.7%
40 | O=C(O)CCCNc1cc(N2CCC3(CC2)OCCO3)c2noc3c2c1C(=O)c1ccccc1-3 | 87.1% (active)
41 | O=C(CNC(=O)c1ccc(N2C(=O)c3ccccc3C2=O)cc1)OCC(=O)c1ccccc1 | -3.8%
42 | O=C(c1ccc2c(=O)n(C3CCCC3)c(=S)[nH]c2c1)N1CCN(C2CCCCC2)CC1 | -21.2%
43 | Cc1cc(F)ccc1N1CCC(N2CCN(C(C)C)C(CCO)C2)CC1 (configuration not stated) | -1.1%
44 | N/C(=N\OC(=O)CCC1CCCC1)c1ccc([N+](=O)[O-])cc1 | -1.2%
45 | Cn1c(=O)[nH]c(=O)c2c1nc(N1CCCCC1)n2CCSc1nc2ccccc2o1 | -3.9%
46 | COCCNC(=O)NC(=O)COC(=O)c1ccc2[nH]c3c(c2c1)CCCC3 | -1.1%
47 | CCN(CC)CCNC(=O)/C(=C/c1cn(CC)c2ccccc12)NC(=O)c1cc(OC)c(OC)c(OC)c1 | -5.1%
